# From PubChem BioAssay (NCATS)
# Results filed as inconclusive are left out. A call without a number means that no potency is given here. A number with no mark means an inactive call. Calls of active or inactive are those of the source. The call rests on the fitted dose curve; in most records, active means well fitted curve in either direction with a large enough effect (not every such curve was filed as active); inconclusive means small, poorly fitted or top-dose-only effect, or another doubt; inactive means flat fitted curve, though single readings scatter.
# Biological target: Mitogen-activated protein kinase 10 (Mus musculus) (UniProt Q61831)
# Assay: JNK3 AlphaScreen Assay (AID 530);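 further: kinase came from lysate of stimulated human HepG2 cells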
# Settings: JNK3 lysate, c-Jun phosphorylation; series mostly up to 57.1 µM
# Source text: NIH Chemical Genomics Center [NCGC]
# NIH Molecular Libraries Screening Centers Network [MLSCN]
# The c-jun N-terminal kinase (JNK) family are serine/threonine protein kinases that phosphorylate c-jun, a component of the transcription factor […] (AP-1). JNK kinases are members of the mitogen-activated protein kinase family including the extracellular regulated kinases and p38 kinases. Three JNK genes (JNK 1, 2, and 3) have been identified in humans so far. JNK1 and JNK2 have a broad distribution and JNK3 is primarily found in neuronal tissues and cardiac myocytes.
# JNK3 has been under consideration as a target for the treatment of neurodegenerative disorders. […] JNK pathway is also involved in pathological process in a mouse model of Parkinson's disease (Xia et al., 2001).
# Given these potential tissue distributions and links to neuroprotection, JNK3 inhibitors should provide useful investigational tools to study the role of this kinase in several diseases including, arthritis, stroke, myocardial infarction, ischemic injury and Parkinson's disease.
# A homogeneous AlphaScreen is developed to measure the activity of JNK3. AlphaScreen is a two bead-based proximity-dependent chemical energy transfer luminescent assay platform. The phosphorylation of a biotinylated c-jun substrate by JNK3 can be detected with an antibody raised against phosphorylated c-jun. This process brings streptavidin donor beads and Protein-A acceptor beads to within a proximity range of <200 nm, and subsequently lead a chemical luminescent reaction upon exciting donor beads with 680 nm laser excitation light. Inhibition of JNK3 activity by small molecules and subsequent decrease in the antibody binding to biotinylated c-jun could attenuate or abolish this chemical luminescent reaction.
# Yang DD, Kuan CY, Whitmarsh AJ, Rincon M, Zheng TS, Davis RJ, Rakic P and Flavell RA (1997) Absence of excitotoxicity-induced apoptosis in the hippocampus of mice lacking the Jnk3 gene. Nature 389:865-870. [PMID: 9349820]
# Herdegen T, Claret FX, Kallunki T, Martin-Villalba A, Winter C, Hunter T, and Karin M (1998) Lasting N-terminal phosphorylation of c-Jun and activation of c-Jun N-terminal kinases after neuronal injury. J.Neurosci. 18:5124-5135. [PMID: 9651196]
# Xia XG, Harding T, Weller M, Bieneman A, Uney JB and Schulz JB (2001) Gene transfer of the JNK interacting protein-1 protects dopaminergic neurons in the MPTP model of Parkinson's disease. Proc.Natl.Acad.Sci.U.S.A. 98:10433-10438.
# NCGC Assay Protocol Summary:
# GST-cJun (1-79) (Stratagene, La Jolla CA, #205145) was biotnylated by PerkinElmer (PerkinElmer-BioSignalInc. Montreal, Canada) and was detectable by the streptavidin Donor beads. Anti-(phospho)cJun (Ser73) antibody was from UpState (Charlottesvilles, VA, #06-659). JNK3-containing lysates were generated from HepG2 cells and pre-activated by interleukin1-beta and tumor necrosis factor alpha. All reagents were stored at -20 C before using. Phosphorylated biotinylated-GST-cJun was recognized by Anti-(phospho)cJun (Ser73) antibody and this process brings acceptor and donor beads together. Therefore JNK3 phosphorylation of cJun can be measured by Alpha reading by EnVision (PerkinElmer, Boston, MA).
# The composition of kinase buffer was (in mM) 20 tris- HCl (pH 7.6) 10 MgCl2, 1 DTT, and 0.1 Na3VO4 and 0.01% Tween-20. Beads were diluted in detection buffer containing (in mM) 20 tris-HCl (pH 7.7), 20 NaCl and 80 EDTA and 0.3% BSA. The assay was performed at room temperature. All compounds were screened as titrations from 0.6 nM to 46 uM final concentration. The assay was performed in 1536-well format (white solid bottom and untreated) as follows:
# Sequence,Parameter,Value,Description
# 1,Reagent,3 uL,Biotin-GST-cJun, Anti-(phospho)cJun and pre-activated JNK3-containing lysates
# 2,Compound,23 nL,Final concentration was 0.6nM to 46uM
# 3,Time,15 minutes,Room Temperature
# 4,Reagent,1 uL,ATP final concentration 10uM
# 6,Reagent,0.5 uL,2ng/well bead mixture
# […]
Compound,Potency,"activity change, negative = inhibition"
ClCCCCl,inactive,–
Nc1ccc(Cc2ccc(N)cc2)cc1,inactive,–
CCN(N=O)C(N)=O,inactive,–
N#CCc1ccccc1,inactive,–
ClCCBr,inactive,–
O=P(OCCCl)(OCCCl)OCCCl,inactive,–
CN(C)C(=O)Nc1cccc(C(F)(F)F)c1,inactive,–
CCOC(=O)CBr,inactive,–
CSC([N-]/N=C/c1cccc(C)n1)=[S]=[Cu].CS[C@H]([S-])[N-]/N=C/c1cccc(C)n1,–,-6.87% [at 11.4 µM]
ClCC(Cl)CCl,inactive,–
N#CC(O)c1ccccc1 (stereo not given),inactive,–
c1ccc2c([C@@H]3CCN(CCN4CCOCC4)C3)c[nH]c2c1,–,3.19% [at 11.4 µM]
CC(C)[N+](=O)[O-],inactive,–
C[N+]1([O-])[C@H]2CC[C@H]1CC(OC(=O)[C@@H](CO)c1ccccc1)C2 (stereo not given in full),–,1.19% [at 11.4 µM]
O=C(O)C(O)(c1ccc(-c2ccccc2)cc1)c1ccc(-c2ccccc2)cc1,–,1.15% [at 11.4 µM]
c1ccc2c(c1)CCNC2,inactive,–
COc1cc2c(cc1OC)[C@@]13CCN4CC5=CCO[C@H](CC(=O)O)[C@@H]([C@H]1N2)[C@H]5C[C@H]43,–,4.42% [at 11.4 µM]
O=C(C[C@H](c1ccccc1)c1c(O)c2ccccc2oc1=O)c1ccccc1,–,-4.41% [at 11.4 µM]
CN(C)C(=O)Nc1ccc(Cl)cc1,inactive,–
COc1cc2c(cc1OC)[C@@]13CCN4C=C5CCO[C@H]6CC(=O)N2[C@@H]1[C@@H]6[C@H]5C[C@H]43,–,3.62% [at 11.4 µM]

Compound,Potency,"activity change, negative = inhibition"
O=C(O)c1cccc(Cl)c1,inactive,–
Cl/C=C\Cl,inactive,–
COC(=O)[C@@H]1c2cc3c(c(O)c2[C@@H](O)C[C@]1(C)O)C(=O)c1c(O)cc2c(c1C3=O)O[C@H]1O[C@@]2(C)[C@@H](O)[C@H](N(C)C)[C@H]1O,–,-5.17% [at 11.4 µM]
CC[C@@H]1CN2CCc3cc(OC)c(OC)cc3[C@H]2C[C@@H]1C[C@@H]1NCCc2cc(O)c(OC)cc21,inactive,–
COc1cc2c3cc1Oc1c(O)c(OC)cc4c1[C@@H](Cc1ccc(cc1)Oc1cc(ccc1O)C[C@H]3N(C)CC2)N(C)CC4,–,4.78% [at 11.4 µM]
CO[C@H]1[C@H](O)[C@H](O[C@@H]2[C@H](Oc3cccc4c(O)c5c(=O)oc6ccc(C)c7c(=O)oc(c34)c5c67)O[C@@H](C)[C@H](O)[C@H]2O)O[C@@H](C)[C@@H]1O,–,1.22% [at 11.4 µM]
O=C(O)CNC(=O)c1ccc([As](=O)(O)O)cc1,–,36.2% [at 11.4 µM]
Cc1cc(-c2ccc(N)c(C)c2)ccc1N,inactive,–
c1cc(C2N3CCCN2CC3)ccn1 (stereo not given),–,2.87% [at 11.4 µM]
O=C(Cl)c1ccccc1F,inactive,–
CCCCOCC1CO1 (stereo not given),inactive,–
CC[C@@H]1[C@@H]2Cc3ccc(O)cc3[C@@]1(CC)CCN2C,–,2.22% [at 11.4 µM]
Cc1ccc(C2(c3ccc(C)c(O)c3C)CCN(C)CC2)c(C)c1O,–,1.97% [at 11.4 µM]
CN(C)[C@@H]1C(=O)C(C(N)=O)=C(O)[C@]2(O)C(=O)C3=C(O)c4c(O)cccc4[C@](C)(O)[C@H]3C[C@@H]12,–,-5.55% [at 11.4 µM]
O=C(O)[C@H]1C2c3ccccc3C(c3ccccc32)[C@@H]1C(=O)NCC1CC1,–,2.32% [at 11.4 µM]
CCCCC(CC)COC(=O)c1ccc(C(=O)OCC(CC)CCCC)c(C(=O)OCC(CC)CCCC)c1 (stereo not given),inactive,–
CC(C)CNCCc1ccccn1,–,2.37% [at 11.4 µM]
C(CCOCC1CO1)COCC1CO1 (stereo not given),inactive,–
CN[C@H](Cc1ccccc1)c1cccc(OC)c1O,–,1.41% [at 11.4 µM]
C=CC=O,inactive,–
